According to PubChem BioAssay (Tox21):
Results filed as inconclusive are left out. Where a call stands in place of a potency, no number is given. A number with no mark means an inactive call. Calls of active or inactive are those of the source. The call rests on the fitted dose curve; in most records, active means well fitted cell-killing curve with a large enough effect in the repeat runs (not every such curve was filed as active); inconclusive means weak or mixed curves, or effect the other way; inactive means no such curve, though single readings can be large or run the other way.

assay: qHTS assay to identify small molecule antagonists of the estrogen related receptor signaling pathway with the pleiotropic PPARgamma coactivator (PGC) from Tox21 10K library - cell viability counter screen (AID 1224840); details: PGC/ERR reporter cells viability, CellTiter-Fluor, 17.5 h; series mostly up to 92.4 µM; viability change, negative = cytotoxic: at the top concentration; further: nearly all actives have a fitted effect of over 40% in size
From the text: National Center for Advancing Translational Sciences [NCATS]
NIH Chemical Genomics Center [NCGC]
U.S. Environmental Protection Agency [EPA]
National Institutes of Environmental Health Sciences [NIEHS]
National Toxicology Program [NTP]
U.S. Food and Drug Administration [FDA]
Estrogen related receptors (ERRs), the first orphan nuclear receptors discovered, play an important role in the control of cellular energy metabolism. ERRs are required for high-energy production in response to the environmental challenges. The pleiotropic PPARgamma coactivator (PGC) is a major partner of ERR and a key regulator in energy homeostasis. Together they have been implicated in the etiology of metabolic disorders such as Type 2 diabetes and metabolic syndrome. ERR-alpha was also identified as an adverse marker for breast cancer progression; ERR-alpha-positive tumors have a poor prognosis. To screen and to identify environmental compounds that perturb the ERR and PGC/ERR signaling pathways could provide valuable information for potential therapeutic or preventive measures in the treatment of metabolic disease. To differentiate true PGC/ERR antagonists or agonist from cytotoxic substances, the assay is multiplexed with cell viability assay.
Tox21 Assay Protocol Summary:
The PGC/ERR cells were dispensed at 2,000 cells/5 ul/well in 1536-well white plates using a Multidrop dispenser. After the assay plates were incubated at a 37 C/5% CO2 incubator for 6 hours, 23 nL of compounds dissolved in DMSO, positive and negative controls or DMSO only was transferred to the assay plate by a pin tool. The plates were incubated at 37 C for 17.5 hours. 1 ul/well of CellTiter-Fluor reagent was added into the assay plates using a Flying Reagent Dispenser. After 30-minute incubation at 37 C/5% CO2, the fluorescence intensity in the plates was measured using a ViewLux plate reader.

Structure (SMILES) | Potency | viability change, negative = cytotoxic
CCN(CC)c1ccc(C(=O)c2ccccc2C(=O)O)c(O)c1 | inactive | –
Cc1ccc(N(C)C)cc1 | inactive | –
CCCCOC(=O)COc1ccc(Cl)cc1Cl | inactive | –
CCc1cccc(C)c1N | inactive | –
c1ccc2c(c1)ccc1ccccc12 | inactive | –
O=C(O)c1cc(=O)c2c(OCC(O)COc3cccc4oc(C(=O)O)cc(=O)c34)cccc2o1 | inactive | –
Cc1cnc(C(=O)NCCc2ccc(S(=O)(=O)NC(=O)NC3CCCCC3)cc2)cn1 | inactive | –
O=C(O)c1cc(C(=O)O)cc(S(=O)(=O)O)c1 | inactive | –
CCOC(=O)NNc1nncc2ccccc12 | inactive | –
OCCOCCOCCO | inactive | –
O=P(OC(CCl)CCl)(OC(CCl)CCl)OC(CCl)CCl | – | -21.5%
O=C(Oc1ccccc1)c1ccccc1 | inactive | –
CC(C)(C)[C@@H](O)[C@@H](Cc1ccc(Cl)cc1)n1cncn1 | inactive | –
CCCCCOC(C)=O | inactive | –
CCCCCCCCCCCCOCCO | inactive | –
CCCCCC(N)=O | inactive | –
CCCCCCOCCO | inactive | –
c1ccc(OCCOc2ccccc2)cc1 | inactive | –
C[C@H]1C[C@@H]2[C@H]([C@@H](O)C[C@@]3(C)[C@H]2CC[C@]3(O)C(=O)CO)[C@@]2(C)C=CC(=O)C=C12 | inactive | –
CCCSc1ccc2nc(NC(=O)OC)[nH]c2c1 | inactive | –

Structure (SMILES) | Potency | viability change, negative = cytotoxic
c1ccc2scnc2c1 | inactive | –
ON=C1CCCCC1 | inactive | –
CC1=CCC2CC1C2(C)C (stereo not given) | – | -1.23%
Cc1cccnc1 | inactive | –
CCCCCCCCCCCCCCCO | inactive | –
COc1ccc2cc([C@H](C)C(=O)O)ccc2c1 | inactive | –
O=c1[nH]c(=O)n([C@H]2C[C@H](O)[C@@H](CO)O2)cc1Br | inactive | –
CC(C)c1ccc(S(=O)(=O)O)cc1 | inactive | –
CCCCCC/C(C=O)=C\c1ccccc1 | inactive | –
CCCCCCCCCCCCc1ccccc1 | inactive | –
C/C=C1/CC2C=CC1C2 (stereo not given) | inactive | –
CC1=CC(=O)NS(=O)(=O)O1 | – | 6.68%
OC[C@H]1O[C@@](CO)(O[C@H]2O[C@H](CO)[C@@H](O)[C@H](O)[C@H]2O)[C@@H](O)[C@@H]1O | inactive | –
COc1ccc(NC(C)=O)cc1N | inactive | –
CCCCC(CC)CO (stereo not given) | inactive | –
CC(c1cc2ccccc2s1)N(O)C(N)=O (stereo not given) | inactive | –
COS(C)(=O)=O | inactive | –
FC(F)(F)c1ccc(Cl)c(Cl)c1 | inactive | –
CC1CCC(C(C)C)C(O)C1 (stereo not given) | inactive | –
O=c1[nH]nnc2ccccc12 | inactive | –
